# Screening results from PubChem.
# This excerpt belongs to a sample that is enriched for hits.
# IL1B secr inh = qHTS for Inhibitors of Inflammasome Signaling: IL-1-beta AlphaLISA Primary Screen; THP-1 LPS/ATP IL-1B secretion, AlphaLISA, 16 h; hits give low values; AID 743279, 2014; activity change, % at 57.5 µM; 4.7% of 360,000 active; in the data active means activity change below about -50%; inconclusive means mostly about -30% to -49%
#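 THP-1 cells pretreated 1 hr with compounds (up to 57.5 uM final), then stimulated with LPS (250 ng/mL final) plus ATP (1.25 mM final); secreted IL-1B measured by AlphaLISA after 16 hr, decreased signal indicating inhibition.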
# ALOX12 inh = Primary qHTS assay for inhibitors of human arachidonate 12S-lipoxygenase (ALOX12): Round 2; purified 12hLO, xylenol orange hydroperoxide absorbance; Potency, µM (titrated, usually from 108 µM), for the others: at the top dose activity change, negative = inhibition, actives largely listed as inhibitors; 1.1% of 580,000 active; further: potency means the concentration at half of the fitted maximal effect
# Target sequence (P18054 whole entry, looked up): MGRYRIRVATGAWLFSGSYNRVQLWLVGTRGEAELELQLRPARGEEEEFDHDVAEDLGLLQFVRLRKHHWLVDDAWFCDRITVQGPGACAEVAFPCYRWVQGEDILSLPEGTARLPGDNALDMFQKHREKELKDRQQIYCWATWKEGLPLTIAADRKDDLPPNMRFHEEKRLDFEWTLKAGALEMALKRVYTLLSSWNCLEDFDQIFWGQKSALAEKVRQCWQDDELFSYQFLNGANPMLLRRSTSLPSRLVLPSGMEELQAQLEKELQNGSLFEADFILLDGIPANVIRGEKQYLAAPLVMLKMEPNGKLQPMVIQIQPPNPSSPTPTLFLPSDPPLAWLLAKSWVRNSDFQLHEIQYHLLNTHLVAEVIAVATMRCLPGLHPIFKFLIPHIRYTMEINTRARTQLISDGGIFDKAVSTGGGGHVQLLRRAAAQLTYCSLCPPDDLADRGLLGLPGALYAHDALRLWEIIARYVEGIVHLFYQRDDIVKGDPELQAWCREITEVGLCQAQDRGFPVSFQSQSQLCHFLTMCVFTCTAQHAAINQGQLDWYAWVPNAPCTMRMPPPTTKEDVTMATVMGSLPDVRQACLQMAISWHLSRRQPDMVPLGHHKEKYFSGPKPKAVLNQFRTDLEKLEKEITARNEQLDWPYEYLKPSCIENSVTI
#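 Purified human 12hLO (150 nM final) in 25 mM Hepes, 0.01% Triton X-100, pH 7.0 was preincubated 15 min at room temperature with compound. Then 40 uM arachidonic acid was added, 30 min. Hydroperoxide was read by Fe-XO absorbance ratio 573/405 nm.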
# DT40 TDP1 CPT = qHTS for Inhibitors of human tyrosyl-DNA phosphodiesterase 1 (TDP1): qHTS in cells in presence of CPT | chicken DT40 Tdp1-/-;hTDP1 cells + 20 nM CPT, ATP luminescence, 48 h | Potency, µM (titrated, usually from 46.2 µM), for the others: at the top dose activity change, negative = growth inhibition, actives largely listed as inhibitors | 12% of 420,000 active; further: potency means the concentration at half of the fitted maximal effect; nearly all actives have a fitted effect of over 55% in size
#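 Chicken DT40 Tdp1-/- cells stably complemented with human TDP1 were seeded at 400 cells/well in medium containing 20 nM camptothecin, exposed to pin-transferred compounds, and grown at 37 °C for at least 48 hr. Viability was read as ATP luminescence.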
# DT40 TDP1 no CPT = qHTS for Inhibitors of human tyrosyl-DNA phosphodiesterase 1 (TDP1): qHTS in cells in absence of CPT; DT40 Tdp1-/- hTDP1 cells, no CPT, ATP luminescence, 48 h; Potency, µM (doses to about 46.2 µM), for inactives: at the highest dose activity change, negative = growth inhibition, usual class: inhibitors; 15% of 420,000 active; AID 686978, 2013; further: potency means the concentration at half of the fitted maximal effect; nearly all actives have a fitted effect of over 55% in size
#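 Camptothecin absent (DMSO only). Human TDP1-complemented DT40 knockout cells, 400 cells/well, 37 °C for minimum 48 hr; ATP measured via CellTiter-Glo, 30 min dark incubation, luminescence.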
# HT1080 IDH1KD tx = qHTS for induction of synthetic lethality in tumor cells producing 2HG: qHTS for the HT-1080-IDH1KD cell line; HT-1080 IDH1 knockdown viability, ATP luminescence, 48 h; Potency, µM (doses to about 46.1 µM), without a hit: at the top dose activity, negative = toxicity, usual class: cytotoxic; 2% of 360,000 active; AID 686971, 2013;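 further: potency means the concentration at half of the fitted maximal effect; 0% = DMSO wells and -100% = cell-free medium wells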
#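 Using the IDH1-knockdown HT-1080 line run in the same batch and compound series as the NT line, viability after 48 h at 37 °C was determined by CellTiter-Glo luminescence and expressed as % activity.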
# HT1080-NT tox = qHTS for induction of synthetic lethality in tumor cells producing 2HG: qHTS for the HT-1080-NT fibrosarcoma cell line. Potency, µM (titrated, usually from 46.1 µM), for the others: at the top dose activity, negative = less viability, usual class: cytotoxic. 1.6% of 360,000 active. HT-1080-NT fibrosarcoma viability, CellTiter-Glo ATP luminescence, 48 h;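 further: NT is the 2HG producing partner of a matched IDH1 knockdown line; potency means the concentration at half of the fitted maximal effect; 0% = DMSO-treated cells and -100% = media-only wells without cells; nearly all actives have a fitted effect of over 55% in size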
#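 Fibrosarcoma NT cells, 750 per well in 5% FBS RPMI, were exposed to compound for 48 hours. Viability: CellTiter-Glo luminescence.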
# Starred values were filed as active, the others as inactive; ? = inconclusive; / = not tested or not shown; [ ] = another dose, or the depositor's remark. Unless noted, the call rests on the fitted dose curve; in most records, active means well fitted curve in the direction sought with a large enough effect; inconclusive means small, poorly fitted or top-dose-only effect, or another doubt; inactive means no such curve, though single readings can be large; an effect the other way counts as inactive or inconclusive. Unless noted, on the % scale 0 is the no-effect control and ±100 the full control effect.
SMILES,IL1B secr inh,ALOX12 inh,DT40 TDP1 CPT,DT40 TDP1 no CPT,HT1080 IDH1KD tx,HT1080-NT tox
CCOc1ccc(C2CC(c3ccccc3NS(C)(=O)=O)=NN2C(C)=O)cc1 (stereo not drawn),/,34%,/,/,/,/
COc1cccc(-n2c(SCc3cc(=O)oc4cc(O)c(O)cc34)nc3ccccc3c2=O)c1,58,7.1µM*,?,?,-27%,-20%
Cc1cc(C)cc(-n2c(SCC(=O)NCc3ccc4c(c3)OCO4)nc3ccccc3c2=O)c1,-8,10%,7.3µM*,18µM*,4%,1%
CCOC(=O)C1CCN(C(=O)CSc2nnc(Nc3ccc(C)cc3C)s2)CC1,/,74%,/,/,/,/
COc1ccccc1N1CCN(Cc2cc(=O)oc3cc(O)c(Cl)cc23)CC1,/,-11%,/,/,/,/
O=C(COC(=O)/C=C/c1ccc2ccccc2n1)NNC(=O)c1ccc([N+](=O)[O-])cc1,-53*,-3%,10%,-9%,9%,14%
O=C(Oc1ccc2cc(-c3nc4ccccc4s3)c(=O)oc2c1)C1CC1,/,-15%,/,/,/,/
Cc1ccc(-n2nc(C(=O)N(C)c3ccc(C)c(C)c3)c3c4ccccc4n(C)c3c2=O)cc1,/,-18%,16µM*,13µM*,/,/
CCN1CC(CN(C)Cc2cn(-c3ccc(C)cc3)nc2-c2ccc(F)cc2)CC1=O (stereo not drawn),-21,3%,?,?,-17%,-16%
C[C@H](NC(=O)c1nc[nH]c1C(=O)N[C@@H](Cc1ccccc1)C(=O)OCc1ccccc1)C(=O)OCc1ccccc1,10,8%,?,23µM*,-8%,-16%
CC(=O)Nc1ccc(Sc2ccc([N+](=O)[O-])o2)cc1,-97*,?,2.6µM*,2.6µM*,5.8µM*,4.1µM*
CCOCCCNC(=O)c1ccc2c(c1)N=C(CC)c1cc(Br)ccc1S2,-11,1%,0.037µM*,0.033µM*,0.092µM*,?
CC(C(=O)NCCN1CCCC1)C1CCN(C(=O)c2ccc3nc(-c4ccccc4)oc3c2)CC1 (stereo not drawn),/,0%,/,/,/,/
CCc1ccc2c(c1)C(c1ccc([N+](=O)[O-])cc1)=NNC(c1ccc(Br)cc1)=N2,2,3%,13µM*,?,15%,20%
O=C(O)c1cc(Cl)c(I)c(Cl)c1,/,1%,/,/,/,/
Cc1ccc(-c2[nH]c(-c3ccc(Cl)cc3)nc2SCC(=O)NCC2CCCO2)cc1 (stereo not drawn),0,12%[57.4 µM],?,4.1µM*,0%,14%
Cc1cc(C(=O)c2ccccc2)c(NC(=O)CCl)s1,-100*,-2%,9.2µM*,23µM*,?,?
O=C(c1ccn[nH]1)N1CCCC(Cn2c(C3CC3)nc3cccnc32)C1 (stereo not drawn),/,5%,/,/,/,/
Cc1ccc2oc(-c3ccccc3)cc(=NCCCCCC(=O)O)c2c1,/,2%,/,/,/,/
CSc1ccc(C(=O)C2CCCN(C(=O)c3cccnc3SC)C2)cc1 (stereo not drawn),53,0%,?,16µM*,-4%,5%
COc1ccccc1C(C[N+](=O)[O-])c1c(N)n(C)c(=O)n(C)c1=O (stereo not drawn),-58*,?,3.7µM*,2.3µM*,?,?
COc1ccc(OC)c(NC(=O)CSc2nc3n[nH]c(C)c3c(=N)n2-c2cccc(Cl)c2C)c1,-28,-4%,?,16µM*,23µM*,-18%
Cn1c(O)c(C2=c3ccccc3=NC2=O)sc1=Nc1ccc(Cl)cc1,16,?,23µM*,?,-17%,-6%
COc1ccc(-c2c(C)oc3cc(OC(=O)c4ccccc4)ccc3c2=O)cc1OC,/,-7%,/,/,/,/
CCC(=O)[C@@]1(C)[C@H](C)C[C@H]2[C@@H]3CCC4=CC(=O)C=C[C@]4(C)[C@H]3[C@@H](O)C[C@@]21C,?,7%,13µM*,16µM*,?,?
SMILES,IL1B secr inh,ALOX12 inh,DT40 TDP1 CPT,DT40 TDP1 no CPT,HT1080 IDH1KD tx,HT1080-NT tox
O=C(c1ccccc1F)N1CCN=C1SCc1cccnc1,-14,3%,-2%,-8%,12%,6%
C=CCN1C(=O)C(O)(CC(=O)c2ccccc2)c2ccccc21 (stereo not drawn),0,0%,?,18µM*,11%[9.24 µM],14%
CC(=O)Nc1ccc(NC(=O)C2CCCCN2S(=O)(=O)c2ccc(C(C)(C)C)cc2)cc1 (stereo not drawn),13,-26%,23µM*,?,-20%,-15%
COc1ccc(OCC(=O)Nc2cccc(-c3nc4cc(C)c(C)cc4o3)c2)cc1,/,-11%,/,/,/,/
O=C1NC[C@@H](CCCCN2C[C@H](Cc3ccccc3)N(CCC3CCCCC3)C(=O)C2=O)N(CCc2ccccc2)C1=O,-51*,?,?,?,?,?
COc1ccc(C2C(C(C)=O)=C(C)Nc3ncnn32)cc1 (stereo not drawn),17,?,17%,1%,6%,0%
Cc1ccc(NC(=O)C2SC(=Nc3ccccc3)C(C(=O)Nc3ccc(Cl)cc3)=C2N)cc1 (stereo not drawn),-16,/,6.5µM*,18µM*,-26%,-22%
O=C(c1ccncc1)N1CCC2(CC1)CN(c1ncccn1)CC2CO (stereo not drawn),/,21%,/,/,/,/
Cc1ccc(NC(=O)c2c(C)oc3ncnc(N4CCCCC4)c23)cc1Cl,/,-11%,16µM*,16µM*,/,/
Clc1cccc(-c2noc(CSc3nnc(C4CC4)n3-c3ccccc3)n2)c1,/,-21%,/,/,/,/
COc1ccc(N2CCN(C(=O)Cn3cnc4sc(C)c(S(=O)(=O)N5CCC(C)CC5)c4c3=O)CC2)cc1,/,-24%,?,23µM*,/,/
